# Experimental data reported in PubChem BioAssay (NCI).
# Compounds without any hit were thinned out: in the full panel of roughly 83,000, 20% have a hit.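 For each line, cells grew in 96-well plates with the test compound present at a single concentration for 48 hours.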 Values without a mark were called inactive. Active and inactive are the calls of the source. The calls were made as follows: active = growth percent below 10; inactive = the rest.
# Tests used:
# Assay in all cases: NCI-60 one-dose screen, 48 h (100 = growth as untreated, 0 = no growth, -100 = all killed)
# HCT-15 colon = conditions: 10 µM unless noted
# HT29 colon = conditions: 10 µM unless noted
# SNB-75 CNS = conditions: 10 µM unless noted
# SNB-19 CNS = conditions: 10 µM unless noted
# U251 CNS = conditions: 10 µM unless noted
# PC-3 prostate = conditions: 10 µM unless noted
# SK-MEL-5 melanoma = conditions: 10 µM unless noted
# UACC-62 melanoma = conditions: 10 µM unless noted
# LOX IMVI melanoma = conditions: 10 µM unless noted
# SK-MEL-28 melanoma = conditions: 10 µM unless noted
# SK-MEL-2 melanoma = conditions: 10 µM unless noted
# EKVX NSCLC = conditions: 10 µM unless noted
# SN12C renal = conditions: 10 µM unless noted
# UO-31 renal = conditions: 10 µM unless noted
# TK-10 renal = conditions: 10 µM unless noted
# A498 renal = conditions: 10 µM
# HL-60(TB) leukemia = conditions: 10 µM unless noted
# CCRF-CEM leukemia = conditions: 10 µM unless noted
# ACHN renal = conditions: 10 µM unless noted
# CAKI-1 renal = conditions: 10 µM unless noted
SMILES,growth (HCT-15 colon),growth (HT29 colon),growth (SNB-75 CNS),growth (SNB-19 CNS),growth (U251 CNS),growth (PC-3 prostate),growth (SK-MEL-5 melanoma),growth (UACC-62 melanoma),growth (LOX IMVI melanoma),growth (SK-MEL-28 melanoma),growth (SK-MEL-2 melanoma),growth (EKVX NSCLC),growth (SN12C renal) [%],growth (UO-31 renal),growth (TK-10 renal),growth (A498 renal),growth (HL-60(TB) leukemia),growth (CCRF-CEM leukemia),growth (ACHN renal),growth (CAKI-1 renal)
CN(C)C(=O)Oc1ccccc1-c1ccccc1,103%,101%,107%,104%,101%,91.9%,102%,104%,97%,116%,102%,101%,102,86.3%,109%,115%,99.7%,96.9%,,
CCOC(=O)[C@@H](C)C[C@H](Cc1ccccc1)NC(=O)c1nc([C@@H](C[C@H](C(C)C)N(C)C(=O)[C@@H](NC(=O)[C@H]2CCCCN2C)C(C)C)OC(C)=O)sc1CCOCc1ccccc1,-30.5% (active),-50.7% (active),-11.2% (active),4.69% (active),-32.4% (active),5.66% (active),-39.7% (active),4.15% (active),-54.4% (active),-23.7% (active),-50.6% (active),10.8%,,-56.3% (active),-6.54% (active),,-62.9% (active),0.263% (active),-22% (active),-23.5% (active)
Brc1ccc2c(c1)c(-c1nc(-c3c[nH]c4ncccc34)cs1)cn2CCN1CCCCC1,20.8%,27.4%,67.7%,90%,42%,51.4%,68.2%,78.2%,65.4%,106%,82.7%,66.9%,80,44.8%,81.5%,95.7%,66%,50.8%,,
COC(=O)[C@H](Cc1ccccc1)NC(=O)c1csc([C@@H](C[C@H](C(C)C)N(C)C(=O)[C@@H](NC(=O)[C@H]2CCCN2C)C2CC2)OC(C)=O)n1,18.7%,8.98% (active),39.2%,59.5%,13.3%,13.2%,29.4%,38.2%,16.8%,51.4%,31.2%,33.4%,33,41.1%,,13.5%,-44.9% (active),4.07% (active),39.9%,36.8%
C#Cc1ccc2c(c1)C(c1ccccc1F)=NCC(=O)N2C,28%,15.7%,51.7%,49%,39.7%,55.8%,29.9%,31.3%,47.5%,63.8%,19.4%,48.9%,,72.5%,75.5%,19.2%,10.2%,58.8%,56.9%,55.1%
O=C1Nc2ccccc2C2c3cccn3-c3ccccc3CN12 (configuration not stated),38%,11.3%,21.1%,73.4%,14.7%,48.6%,43.1%,35%,63%,66.6%,6.54% (active),67.8%,,60%,71.8%,41.1%,44.6%,,81.6%,63.4%
COC(=O)[C@@H](C)C[C@H](Cc1ccccc1)NC(=O)c1csc([C@@H](C[C@H](C(C)C)N(C)C(=O)[C@H](C)NC(=O)[C@H]2CCCN2C)OC(C)=O)n1,57.7%,11.5%,30.7%,51%,24.8%,36.4%,22.3%,45.6%,38.4%,70.1%,43.8%,69.8%,64.8,71.8%,82.7%,53.4%,-21.2% (active),18.7%,,
C#Cc1ccc2c(c1)C(c1ccccc1)=NCC(=O)N2C,26.4%,13.1%,53.9%,46.6%,36.9%,54.4%,34.7%,31%,44.4%,59.1%,25.5%,50.2%,,67.8%,66.1%,26.7%,1.49% (active),48.9%,52%,51.3%
CC(CO)NC1CCCCC1 (configuration not stated),100%,117%,86.9%,102%,98.9%,105%,104%,104%,94.3%,114%,110%,102%,,86.8%,94.9%,77.6%,116%,123%,109%,109%
CCC(=O)Nc1ccc(Cl)c(Cl)c1,101%,91.3%,102%,107%,95.7%,88.9%,101%,96.6%,98.3%,102%,94.3%,98.4%,,89%,86.3%,89.7%,92.4%,103%,98.2%,96.8%
COc1ccc(Nc2ccnc3cc(Cl)ccc23)cc1CN(CCCl)CCCl,-12.1% (active),1.34% (active),-10.8% (active),-0.124% (active),-11% (active),-4.22% (active),-88.4% (active),-87% (active),-51.6% (active),-38.3% (active),-46.7% (active),-15.3% (active),,-42.2% (active),-37.5% (active),-47.5% (active),-22.3% (active),-6.67% (active),-33.7% (active),-63.9% (active)
CC1=C([Te]c2ccc(O)cc2)C(=O)c2ccccc2C1=O,13.6%,1.03% (active),-3.63% (active),12.3%,10%,5.85% (active),-94.6% (active),5.4% (active),5.05% (active),-12.4% (active),31.2%,-57% (active),11.5,,36.1%,-25.8% (active),-38% (active),-13.4% (active),5.62% (active),-93.3% (active)
COC(=O)CCc1c[nH]c2ccc(N(CCCl)CCCl)cc12,64.9%,59.3%,49%,54%,40.1%,65.3%,52%,49.3%,29.7%,91.1%,121%,96.6%,,19.5%,90%,,17.5%,,12.6%,
CCN1C(=O)C(=C/C=C/c2ccccc2)C(=O)N(CC)C1=O,62.6%,66%,96.8%,69.9%,54.9%,61.7%,89.8%,79%,17%,104%,99.9%,,75.8,70.1%,94.3%,94.3%,,-14.1% (active),70.3%,87.8%
